The values below come from PubChem BioAssay AID924 (National Center for Advancing Translational Sciences (NCATS), 2007).

The structures appear in SMILES notation. Where “and” joins values, the source holds several entries; their conditions need not be identical. Equal values may be shown once. Out of some 130,000 compounds screened, about 1,200 (0.92%) were called active. Entries that show only a call come without a potency. Inconclusive results (about 3%) are left out. This excerpt belongs to a sample that is enriched for actives. A number with no mark means an inactive call. Calls come from the whole dose curve; as a rule, active = well fitted cell-killing curve with a large enough effect; inconclusive = small, poorly fitted or top-dose-only effect; inactive = no such curve, though single readings can be large or run the other way.
Potency is the fitted concentration of half-maximal effect.

A short description of this assay: qHTS Screen for Compounds that Selectively Target Cancer Cells with p53 Mutations: Cytotoxicity of p53ts Cells at the Permissive Temperature. Note: nearly all actives have a fitted effect of over 55% in size. The conditions noted are these: H1299-p53A138V at 32C, ATP luminescence viability, 24 h; series mostly up to 46.1 µM. An excerpt:
NIH Chemical Genomics Center [NCGC] NIH Molecular Libraries Screening Centers Network [MLSCN] MLSCN Grant: 1 X01 MH079844-01 Assay Submitter (PI): Dr. SUN, YI, University of Michigan NCGC Assay Overview: Synthetic Lethal Screen for Compounds to Kill Cancer Cells with p53 Mutation. Tumor suppressor gene p53 serves as a major cellular barrier against tumorigenesis. […] The goal of this screening is to identify small molecule probes that selectively kill cancer cells with mutations in p53. This screening was carried out using two lines of H1299 lung cancer cells. The H1299-p53 A138V line express a temperature sensitive p53 mutant (p53ts) in which the mutant p53 protein (A138V) is in the mutant confirmation when grown at 39C (the nonpermissive temperature) and in the wild type conformation when grown at 32C (the permissive temperature). A H1299-neo line (p53 null) grown at both 39C and 32C were used as counter-screens to filter out false positive associated with temperature shifting. The small molecular compounds that selectively target mutant p53-containing cancer cells were selected as candidate probes for further study. A cytotoxicity assay based on the measurement of ATP contents in cells was used in this screen. Concentration-responses of all the compounds in the library collection were determined in qHTS using the cell lines and temperature conditions as above.
NCGC Assay Protocol Summary: Both the H1299-p53A138V and H1299-neo cell lines were provided by Dr.Yi Sun, a PI at the University Michigan. The cells were maintained and cultured at 37C. The resuspended frozen cells were used to plate the cells in the 1536-well assay plates at a density of 600 cells per well in 5 ul medium. The assay plates with the cells were incubated at 37C for 16 to 30 hours before the experiments. The library compounds in DMSO solution were added to the cells in assay plates and incubated 24 hours at 39C (for mutant p53 conformation) or 32C (for normal p53 conformation as control). An ATP_lite assay kit (PerkinElmer) was used to determine the cell viability. Tomaxifen (100uM) was used as the positive control for cell killing. Data were normalized to the controls for basal activity (DMSO only) and 100% killing (100uM tamoxifen). AC50 values were determined from concentration-response data modeled with the standard Hill equation. P53 assay protocol: 1. Reagent; 5 uL H1299-p53A138V or H1299-neo cell cells/well 2. Time; overnight; 37C incubation 3. Compounds; 23 nL; 5.9 nM to 46 uM 4. Controls; 23 nL; Tamoxifen 100 uM 5. Time; 24 hr; 37C incubation 6. Reagent; 3 uL; ATP_Lite reagent 7. Time; 20 min; Room Temperature 8. Detection; Luminescence; Viewlux plate reader Keywords: p53, synthetic lethal, cancer, cell viability, cytotoxicity, H1299 cell line, luminescence, MLSMR, MLSCN, NIH Roadmap, qHTS, NCGC
Turning to `O=C(CCc1nc(CN2CCN(S(=O)(=O)c3ccc(F)cc3)CC2)no1)N1CCCCC1`, the Potency result is “inactive”. In the case of `CCOC(=O)c1nnn(CC(=O)NC(=O)Nc2ccccc2F)c1C(=O)OCC`, the Potency result was “inactive”. Same read-out and setting: the result for `CC(C)n1c(-c2cccs2)nc2ccccc21` reads “inactive”; that for `CCOc1ccc(C(=O)Nc2ccc3nc4c(c(Nc5ccccc5OC)c3c2)CCCC4)cc1`, “inactive”; that for `CCN1CCC(N(Cc2ccc(F)cc2)C(=O)Nc2cc(C)ccc2C)CC1`, “inactive”. Still for that read-out and setting: the same measure for `CC(=O)Nc1cccc(NC(=O)CSc2cn(CC(=O)N3CCCC3)c3ccccc23)c1`: “inactive”. The same measure, in the same setting: the same measure for `Cc1csc(-c2nc3ccccc3n2C)n1`: 15.8 µM (active); for `Cc1nn(CC(=O)N2CCN(c3cccc(C(F)(F)F)c3)CC2)c(=O)c2cc3sccc3n12`: “inactive”; for `COC(=O)c1nc2ccccc2s1`: “inactive”.

Consider `COc1cccc(N2CC(NC(=O)/C=C\c3ccccc3)CC2=O)c1` (stereo unspecified), for which the Potency result was “inactive”.

With `NS(=O)(=O)c1ccc(CCNC(=O)CCCCCn2c(=O)[nH]c3ccccc3c2=O)cc1`, the Potency entry was “inactive”. On the same count and under the same terms, the same measure for `CCOCCCNC(=O)c1ccc2nc(CCc3ccccc3)oc2c1`: “inactive”. The same measure, in the same setting: the same measure for `c1coc(-c2nc3nc4ccccc4n3nc2-c2ccco2)c1`: “inactive”; for `CCOc1ccc(C(=O)Nc2ccncc2)cc1`: “inactive”. Same read-out and setting: the same measure for `COc1ccc(-c2onc(C)c2C)cc1S(=O)(=O)NCC1CCN(Cc2cccc(F)c2)CC1`: “inactive”; for `COC(=O)c1sc(NC(=O)c2csc3c2CCCC3)nc1C`: “inactive”. As to `CCc1ccc(NC(=O)c2cc(S(=O)(=O)N3CCCC(C)C3)cn2C)cc1` (stereo unspecified), the Potency result was “inactive”. In the case of `COc1ccc2c(c1)CCc1c(C(=O)Nc3cc(C)ccc3O)noc1-2`, the Potency entry is “inactive”. Take `CCC(CC)c1nn2cc(-c3ccccc3)nc2s1`: the Potency was 5.01 µM (active). For `Cn1c(=NC(=O)CSCC(=O)N2CCCCC2)sc2ccccc21`, the Potency entry was “inactive”. Same read-out and setting: the same measure for `CSc1oc(-c2cccs2)nc1S(=O)(=O)c1ccc(Br)cc1`: “inactive”; for `O=C(O)CSCc1nc2ccccc2s1`: “inactive”; for `Cn1c(=O)c(C(=O)Nc2ncccn2)c(O)c2ccccc21`: 12.6 µM (active).

For `CCOc1ccc(N(Cc2ccccc2)C(=O)c2nc(S(C)(=O)=O)ncc2Cl)cc1`, the Potency was 12.6 µM (active). On to `Cc1nn2c3ccccc3nc2n(C)c1=O`, for which the Potency entry is “inactive”. The same measure, in the same setting: the result for `CC(C)c1ccc(NC(=O)CN(C)S(=O)(=O)c2ccc3c(c2)c(=O)n(C)c(=O)n3C)cc1` reads “inactive”; that for `CC1CCCN(c2nc3c(S(=O)(=O)c4ccc(C(C)C)cc4)nnn3c3ccsc23)C1` (stereo unspecified), “inactive”. Still for that read-out and setting: the result for `Cc1ccc(C(=O)Nc2ccc3[nH]c(=O)c(=O)[nH]c3c2)cc1` reads “inactive”; that for `Cc1c(NC(=O)Cc2ccccc2)cccc1-c1nc2cccnc2s1`, “inactive”; that for `CCOc1ccccc1NC(=O)CN1CCCN(Cc2cccc(Cl)c2)S1(=O)=O`, “inactive”. Still for that read-out and setting: the same measure for `COc1ccc(-n2ncc3c(N4CCCc5ccccc54)ncnc32)cc1`: 10 µM (active).

In the case of `Cc1cc(C)c2c(n1)nn1c(N3CCOCC3)cc(C)nc21`, the Potency entry was “inactive”. As to `COc1ccc(/C=C/NC(=O)Cc2ccc(OC)c(OC)c2)cc1`, the activity change, negative = cytotoxicity was -5.23% [at 9.22 µM] and 5.05% [at 9.22 µM]. As for `CC(C)c1ccc(NC(=O)c2ccc3c(O)c(S(=O)(=O)c4ccccc4)c(=O)[nH]c3c2)cc1`, the Potency was 12.6 µM (active). The same measure, in the same setting: the result for `Cn1c(=NC(=O)CSCC(=O)N2CCOCC2)sc2ccccc21` reads “inactive”; that for `COc1ccccc1CNC(=O)Cn1nc(C)c2nn(-c3ccc(Cl)cc3)c(C)c2c1=O`, “inactive”; that for `CCc1ccccc1NC(=O)Cc1ccc(NC(=O)N2CCCCc3ccccc32)cc1`, “inactive”. Still for that read-out and setting: the result for `CCOc1ccccc1C(=O)NCC(c1ccc(N(C)C)cc1)N1CCCC1` (stereo unspecified) reads “inactive”. Still for that read-out and setting: the result for `CN(C)c1ccc(-c2nc(NCCN3CCOCC3)c3ccccc3n2)cc1` reads 12.6 µM (active); that for `c1ccc2[nH]c(NCCN3CCOCC3)nc2c1`, “inactive”; that for `CCc1ccc2oc(-c3ccc(N)cc3)nc2c1`, 7.94 µM (active). Turning to `O=C(Cn1c(=O)sc2ccccc21)Nc1nc2c(s1)CCCC2`, the Potency entry was “inactive”. Same read-out and setting: the same measure for `CCSc1ncc(Cl)c(C(=O)Nc2cc(C)ccc2C)n1`: “inactive”; for `COc1cn(CC(=O)Nc2cccc(C)c2C)c(CN2CCCCC2)cc1=O`: “inactive”; for `O=C1Nc2c(Br)cc(Br)cc2C1(O)N1CCOCC1` (stereo unspecified): 12.6 µM (active). On the same count and under the same terms, the result for `Cc1c(CNC(C)c2ccccc2)c(C(=O)O)c(C)n1Cc1c(F)cccc1Cl` (stereo unspecified) reads “inactive”.

Turning to `COc1ccc(-c2nnc(SCC(=O)Nc3ccc(C(C)C)cc3)nc2-c2ccc(OC)c(OC)c2)cc1OC`, the Potency entry was “inactive”.

Regarding `O=C(Cn1c(=O)nc(-c2ccccc2)c2cc(Cl)ccc21)NCc1ccc(Cl)cc1`, the Potency is 10 µM (active). Turning to `O=C(Nc1ccccc1Cl)N1CCC(CN2CCCCC2)CC1`, the Potency result is “inactive”. On the same count and under the same terms, the same measure for `CCOc1ccccc1NC(=O)CSc1ncc(S(=O)(=O)c2ccc(C(C)(C)C)cc2)c(=O)[nH]1`: “inactive”.

With `O=C(NCc1ccc2c(c1)CCN2C(=O)c1ccccc1)Nc1cc(F)ccc1F`, the Potency result was “inactive”.
